ALR H2O2 inh – blocks human ALR sulfhydryl oxidase activity | P55789 | purified ALR, DTT oxidation, H2O2 HRP-luminol luminescence | inhibition, % (no concentration beside the values) | 3.8% of 290,000 active;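 active = mean replicate inhibition above about 79%, with every replicate also reaching it, limit read from the data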
Target sequence (P55789 whole entry, looked up): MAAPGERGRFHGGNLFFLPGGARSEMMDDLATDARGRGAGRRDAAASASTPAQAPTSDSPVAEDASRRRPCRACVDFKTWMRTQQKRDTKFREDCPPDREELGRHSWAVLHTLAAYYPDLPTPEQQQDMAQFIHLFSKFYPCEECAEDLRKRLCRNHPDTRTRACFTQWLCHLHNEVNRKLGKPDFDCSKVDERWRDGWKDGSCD
PHOSPHO1 block – inhibitors of human PHOSPHO1 phosphatase; Q8TCT1; recombinant PHOSPHO1, absorbance phosphatase assay; inhibition, % at 13.3 µM; 1.1% of 290,000 active; AID 1565; in the data active = inhibition above about 60%
Target sequence (Q8TCT1 whole entry, looked up): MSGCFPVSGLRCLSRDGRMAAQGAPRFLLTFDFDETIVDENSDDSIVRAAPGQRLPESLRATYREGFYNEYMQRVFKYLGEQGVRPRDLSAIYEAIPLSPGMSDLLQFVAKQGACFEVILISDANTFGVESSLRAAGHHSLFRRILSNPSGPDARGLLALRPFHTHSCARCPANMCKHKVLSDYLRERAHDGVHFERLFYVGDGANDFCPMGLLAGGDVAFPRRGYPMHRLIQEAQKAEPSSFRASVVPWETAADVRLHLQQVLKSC
H9c2 protect – modulators protecting cardiomyocytes from myocardial damage | H9c2 cardiomyocytes, H2O2 injury protection, ATPLite, 2 h | protection from H2O2 cell death, % at 20 µM | 0.63% of 360,000 active | AID 588492;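 active = compounds giving at least 50% protection of heart cells from peroxide-induced death in the single-dose screen, raw or plate-pattern-corrected value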;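 also: 0% = DMSO wells with peroxide and 100% = DMSO wells without peroxide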
PfG6PD inh – PfG6PD (Plasmodium falciparum) enzyme inhibition | inhibition, % at 20 µM | 0.78% of 350,000 active | PfGluPho enzyme, NADPH resazurin-diaphorase fluorescence;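 active = inhibition reaching at least a set limit at 20 µM in the primary screen, cut at about 59% in these data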;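 also: 0% = DMSO wells with substrate and 100% = DMSO wells lacking glucose-6-phosphate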
M18AAP inhibitor – blocks P. falciparum M18 aspartyl aminopeptidase; recombinant PfM18AAP, H-Glu-NHMec fluorogenic cleavage; inhibition, % at 7.35 µM; 1.2% of 290,000 active; AID 1822;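 active = inhibition above the campaign mean inhibition over all tested compounds plus 3 SD, cut at about 28% in these data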;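 also: 0% = plate median of test compound wells and 100% = 2 mM ZnCl2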
PfG6PD confirm – PfG6PD inhibition, single-dose confirmed. recombinant PfGluPho, NADPH-diaphorase-resazurin fluorescence. inhibition, % at 20 µM. shares compounds with PfG6PD inh. 34% of 2,400 active;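 active = inhibition of at least 50% at 20 µM in any single replicate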;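 also: 0% = DMSO with substrate and 100% = DMSO lacking glucose-6-phosphate substrate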
Diaph ctr 10uM – diaphorase inhibition or oxidation at 10 uM NADPH | shares compounds with PfG6PD inh | diaphorase-coupled resazurin reduction, fluorescence, NADPH 10 uM | inhibition, % at 20 µM | 39% of 820 active;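 active = average inhibition reaching 50% or more with the compound at 20 µM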;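 also: resorufin red fluorescence formed as diaphorase reduces resazurin using NADPH; 0% = DMSO with enzyme and 100% = DMSO without enzyme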
Diaph ctr 30uM – diaphorase inhibition or oxidation at 30 uM NADPH. inhibition, % at 20 µM. 29% of 820 active. Diaphorase/resazurin coupled assay, resorufin fluorescence. shares compounds with PfG6PD inh;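 active = inhibition averaging 50% or more, tested at 20 µM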;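 also: 0% = DMSO with enzyme and 100% = DMSO wells lacking diaphorase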
* marks the source's active call; other numbers are inactive results; · = no result given; ! = a repeat was not active. An excerpt weighted towards active compounds, which were near 5.6% of everything screened.

SMILES | ALR H2O2 inh | PHOSPHO1 block | H9c2 protect | PfG6PD inh | M18AAP inhibitor | PfG6PD confirm | others
O=C(NC1CCCCC1)C(=S)NCCc1ccccc1 | -18 | -17 | -4 | 65* | 25 | 4
Cc1ccc(-c2nc(CS(=O)(=O)CC(=O)NCCCN3CCOCC3)c(C)o2)cc1 | -10 | 53 | -1 | -14 | -3 | ·
O=C(CSc1ccc2c(c1)OCCO2)Nc1ccccc1 | · | · | -5 | -5 | · | ·
O=C(NCC1CCCC(CNC(=O)Nc2ccc(Cl)cn2)C1)Nc1ccc(Cl)cn1 (stereo not given) | -5 | 12 | -6 | 4 | -2 | ·
COc1ccc(OC2C(=O)N(c3ccc(C)c(C)c3)C2c2ccc(OC)c(OC)c2)cc1 (stereo not given) | -12 | -15 | 4 | 97* | -4 | 28
CC1(OC(=O)C2CCCC2)C(=O)C=C2C=C(c3ccsc3)N(C(CO)CO)C=C2C1=O (stereo not given) | · | 9 | 1 | 66* | · | 7
CCCNC(=O)C1(C)CCCN(C/C=C/c2ccccc2)C1 (stereo not given) | · | · | 2 | · | · | ·
O=C(N/N=C/c1cc(Cl)ccc1O)c1cccnc1 | · | 46 | 45 | -20 | 14 | ·
Cc1cccn2c(=O)c3cc(C(=O)NC(C)C)c(=N)n(Cc4ccncc4)c3nc12 | 5 | 10 | 18 | 73* | 1 | 21
O=[N+]([O-])c1ccc(SCCc2ccncc2)cc1 | -9 | 8 | -1 | 68*! | 10 | 13
O=S(=O)(Nc1c(O)ccc2ccccc12)c1cccc2ccccc12 | 87* | · | -4 | 84* | · | 44
O=C(Nc1ccc(N2CCCC2)c(Cl)c1)c1ccc(Br)o1 | -9 | 14 | 8 | 59* | -10 | 4
COc1ccc(C(=O)Nc2nnc(-c3ccccc3)s2)cc1 | -1 | 19 | -5 | -10 | -1 | ·
Cc1cccc(N(CC(=O)N/N=C/c2cc([N+](=O)[O-])ccc2Cl)S(C)(=O)=O)c1C | · | -34 | -8 | 123* | -12 | 82* | Diaph ctr 10uM=79*;Diaph ctr 30uM=71*
CCC(CO)[n+]1c(C)cc(/C=C2\Sc3ccccc3N2Cc2ccccc2)cc1C (stereo not given) | 98* | -10 | -12 | 74* | 27 | 54* | Diaph ctr 10uM=24;Diaph ctr 30uM=31
O=C(Nc1cccc(S(=O)(=O)N2CCOCC2)c1)C1=NN(c2ccccc2)C(=O)CC1 | -1 | 31 | 3 | -2 | 1 | ·
Cc1cc(C)c2c(=O)n3c(nc2c1)C(Cc1ccccc1)NC(=O)c1cccnc1-3 (stereo not given) | · | · | -15 | 59* | · | 4
CC(=O)OCC1(C)CN(c2ccccc2)NC1=O (stereo not given) | 99* | -26 | 10 | 97* | 10 | 90* | Diaph ctr 10uM=-1;Diaph ctr 30uM=-11
C/C(Cn1cnc([N+](=O)[O-])n1)=N\NC(=O)c1ccc(Br)cc1 | -63 | -40 | 4 | -5 | 2 | ·
COc1ccccc1CNC(=O)C(=O)NCC1CCCN1S(=O)(=O)c1cc(C)ccc1C (stereo not given) | · | · | 2 | -1 | · | ·
Nc1ccc(Cc2ccc(N)c(O)c2)cc1O | · | 52 | 3 | 72* | 18 | 46
CCCn1nc(NS(=O)(=O)c2ccccc2[N+](=O)[O-])c2cc3ccccc3nc21 | 66 | 15 | 2 | -2 | 4 | ·
Nc1ccc(S(N)(=O)=O)cc1N | 84* | 25 | 6 | 60* | 15 | 4
CCOC(=O)c1cnc2ccc(C(=O)OC)cc2c1NCCCN1CCOCC1 | -1 | 3 | 2 | 27 | -10 | ·
CCCN1C(=O)/C(=c2\sc3nc(=O)c(Cc4ccc(C)cc4)nn3c2=O)c2ccccc21 | 32 | 35 | 0 | 34 | -30 | ·
CCOC(=O)c1c(-c2ccc(C)cc2)csc1NC(=O)C1CC=CCC1C(=O)O (stereo not given) | 13 | 27 | -5 | -31 | 13 | ·
C=CCOc1ccc(C(=O)Nc2ccccc2C(=O)NCc2cccnc2)cc1 | 1 | 32 | -2 | -5 | 2 | ·
Cc1cc(-c2n[nH]c(=S)n2/N=C/c2ccc(C)s2)n[nH]1 | 19 | 49 | -1 | 35 | 17 | ·
COc1ccc(NS(=O)(=O)c2cc(N)ccc2N2CCCC2)cc1 | 32 | · | -3 | 14 | · | ·
CCSc1nnc(NC(=O)c2ccc3ccccc3n2)s1 | 3 | 9 | 7 | 71* | -3 | 43
